“And” between values parts separate entries of the source, which are not always exact repeats. Equal entries are not always repeated. The campaign covered roughly 5,500 compounds. About 2,000 (36%) were called active. Roughly 18% stayed inconclusive and do not appear here. No stated cut-off is given here; in the data, active means normalized growth mostly below about 0.91 (no sharp cut-off); inconclusive means no clear call, values can overlap the other calls; inactive means mostly above about 0.92. The list shows a part of the results.
Assay: chemical genetic growth profiling, strain panel (AID 1159580);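 further: tested at 20 µM; growth read once vehicle control cultures reached saturation at 30 °C; 1 = growth at the plate median or of vehicle wells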
Settings: S. cerevisiae deletion strains, growth OD

Measured: normalized growth

COc1cc([C@@H]2c3cc4c(cc3[C@H](O)[C@H]3COC(=O)[C@H]23)OCO4)cc(OC)c1OC
inactive: locus YAL013W, strain DEP1, stronger effect = lower value 1.01 | locus YAL021C, strain ccr4, stronger effect = lower value 1 | locus YAL026C, strain drs2, stronger effect = lower value 1.03 | locus YAL030W, strain snc1, stronger effect = lower value 1.01 | locus YBL061C, strain skt5, stronger effect = lower value 1.01 | locus YBR009C, strain hhf1, stronger effect = lower value 1.04 | locus YBR021W, strain FUR4, stronger effect = lower value 1.01 | locus YBR023C, strain chs3, stronger effect = lower value 1.01 | locus YBR171W, strain sec66, stronger effect = lower value 1.01 | locus YBR229C, strain ROT2, stronger effect = lower value 1.01 | locus YBR231C, strain swc5, stronger effect = lower value 1.01 | locus YBR279W, strain paf1, stronger effect = lower value 1.02 | locus YCL011C, strain gbp2, stronger effect = lower value 1.01 | locus YCL016C, strain dcc1, stronger effect = lower value 0.996 | locus YCL029C, strain bik1, stronger effect = lower value 1.03 | locus YCL061C, strain MRC1, stronger effect = lower value 1.02 | locus YCL069W, strain vba3, stronger effect = lower value 1.01 | locus YCR088W, strain abp1, stronger effect = lower value 1.01 | locus YDL005C, strain med2, stronger effect = lower value 1.01 | locus YDL035C, strain GPR1, stronger effect = lower value 1.01 | locus YDL040C, strain nat1, stronger effect = lower value 1 | locus YDL074C, strain BRE1, stronger effect = lower value 1.05 | locus YDL101C, strain DUN1, stronger effect = lower value 1.02 | locus YDL134C, strain PPH21, stronger effect = lower value 1.02 | locus YDL185W, strain tfp1, stronger effect = lower value 1.01 | locus YDL192W, strain arf1, stronger effect = lower value 1.01 | locus YDR001C, strain nth1, stronger effect = lower value 1 | locus YDR069C, strain doa4, stronger effect = lower value 1 | locus YDR101C, strain arx1, stronger effect = lower value 1.01 | locus YDR137W, strain rgp1, stronger effect = lower value 1.03 | locus YDR150W, strain NUM1, stronger effect = lower value 1.01 | locus YDR159W, strain sac3, stronger effect = lower value 0.987 | locus YDR162C, strain NBP2, stronger effect = lower value 1.01 | locus YDR195W, strain ref2 0.971 | locus YDR297W, strain sur2, stronger effect = lower value 1.01 | locus YDR318W, strain mcm21, stronger effect = lower value 1.03 | locus YDR334W, strain swr1, stronger effect = lower value 1.02 | locus YDR335W, strain msn5, stronger effect = lower value 1.01 | locus YDR388W, stronger effect = lower value 1.01 | locus YDR392W, strain spt3, stronger effect = lower value 0.926 | locus YDR502C, strain sam2, stronger effect = lower value 1 | locus YEL003W, strain gim4, stronger effect = lower value 1.01 | locus YEL037C, strain rad23, stronger effect = lower value 1.02 | locus YEL061C, strain CIN8 (second series), stronger effect = lower value 1.01 | locus YEL061C, strain CIN8, stronger effect = lower value 1 | locus YER015W, strain faa2, stronger effect = lower value 1.02 | locus YER016W, strain bim1, stronger effect = lower value 1 | locus YER110C, stronger effect = lower value 1.01 | locus YER111C, strain swi4, stronger effect = lower value 1.01 | locus YER155C, strain BEM2 (second series), stronger effect = lower value 0.998 | locus YER155C, strain BEM2, stronger effect = lower value 1.01 | locus YER167W, strain BCK2, stronger effect = lower value 1.01 | locus YFR010W, strain ubp6, stronger effect = lower value 1.02 | locus YGL078C, strain dbp3, stronger effect = lower value 1 | locus YGL086W, strain mad1, stronger effect = lower value 1 | locus YGL167C, strain pmr1, stronger effect = lower value 1.01 | locus YGL173C, strain kem1, stronger effect = lower value 1.04 | locus YGL227W, strain vid30, stronger effect = lower value 1.01 | locus YGL240W, strain doc1, stronger effect = lower value 1 | locus YGL248W, strain PDE1, stronger effect = lower value 1.01 | locus YGL253W, strain hxk2, stronger effect = lower value 0.982 | locus YGR078C, strain PAC10, stronger effect = lower value 1.03 | locus YGR135W, strain pre9, stronger effect = lower value 1.01 | locus YGR229C, strain SMI1, stronger effect = lower value 1.03 | locus YGR252W, strain gcn5, stronger effect = lower value 0.988 | locus YHR013C, strain ard1, stronger effect = lower value 1 | locus YHR027C, strain rpn1, stronger effect = lower value 1.01 | locus YHR030C, strain SLT2, stronger effect = lower value 1.01 and 0.951 | locus YHR079C, strain IRE1 (second series), stronger effect = lower value 1.02 | locus YHR079C, strain IRE1, stronger effect = lower value 0.952 | locus YHR094C, strain hxt1, stronger effect = lower value 1.01 | locus YHR129C, strain ARP1, stronger effect = lower value 1.01 | locus YHR142W, strain chs7, stronger effect = lower value 0.992 | locus YHR200W, strain rpn10, stronger effect = lower value 1.01 | locus YIL066C, strain RNR3, stronger effect = lower value 1.02 | locus YIL073C, strain SPO22, stronger effect = lower value 1.02 | locus YIL125W, strain kgd1, stronger effect = lower value 1.01 | locus YIR030C, strain dcg1, stronger effect = lower value 1.01 | locus YJL092W, strain hpr5, stronger effect = lower value 1.02 | locus YJL095W, strain BCK1 (second series), stronger effect = lower value 1.01 | locus YJL095W, strain BCK1, stronger effect = lower value 1.04 and 0.961 | locus YJL115W, strain asf1, stronger effect = lower value 1.01 | locus YJL129C, strain trk1, stronger effect = lower value 1.02 | locus YJL134W, strain LCB3, stronger effect = lower value 1.01 | locus YJL154C, strain vps35, stronger effect = lower value 0.999 | locus YJL164C, strain tpk1, stronger effect = lower value 1.02 | locus YJL166W, strain qcr8, stronger effect = lower value 1 | locus YJL168C, strain set2, stronger effect = lower value 1.01 | locus YJL187C, strain SWE1 (second series), stronger effect = lower value 1.04 | locus YJL187C, strain SWE1, stronger effect = lower value 1.02 | locus YJR043C, strain POL32, stronger effect = lower value 1.04 | locus YJR066W, strain TOR1, stronger effect = lower value 0.927

— PubChem BioAssay AID1159580 (chemical genetic matrix, 2015)
